Data as given in PubChem BioAssay (EPA / NIEHS).
Activity calls are given as the source filed them. The calls were made as follows: active = hit-call score of the fitted dose curve at least 0.9, where 1 is the maximum; inactive = score below 0.9.

Legend:
Conditions in all cases: mRNA level, 48 h; actives raise or lower the signal
[1] = read-out: Cytochrome P450 (CYP1A2), CYP1A2 (gene 1544); assay: LTEA_HepaRG_CYP1A2: Life Technologies and Expression Analysis (LTEA) Assay for Cytochrome P450 (CYP1A2) using HepaRG (AID 2283479)
Outline: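 Differentiated human HepaRG cells in serum-free induction medium exposed 48 hours in duplicate to 8 half-log concentrations from 100 uM, 0.5% DMSO. CYP1A2 mRNA quantified by qRT-PCR, normalized to ACTB, GAPDH and POLR2A; bidirectional fitting versus DMSO.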

[2] = read-out: cysteine-aspartic acid protease (CASP8), CASP8 (gene 841); assay: LTEA_HepaRG_CASP8: Life Technologies and Expression Analysis (LTEA) Assay for cysteine-aspartic acid protease (CASP8) using HepaRG (AID 2283480)
Outline: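 qRT-PCR readout of CASP8 mRNA, normalized to three housekeeping genes, after 48 h chemical exposure of HepaRG cells; 8-point half-log series, top 100 uM, 0.5% DMSO vehicle. Bidirectional curve fitting against DMSO baseline.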

[3] = read-out: Cytochrome P450 (CYP2B6), CYP2B6 (gene 1555); assay: LTEA_HepaRG_CYP2B6: Life Technologies and Expression Analysis (LTEA) Assay for Cytochrome P450 (CYP2B6) using HepaRG (AID 2283481)
Outline: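 Differentiated human HepaRG cells in serum-free induction medium, dosed in duplicate for 48 h over 8 half-log concentrations topping at 100 uM (0.5% DMSO). CYP2B6 mRNA measured by TaqMan qRT-PCR, normalized to ACTB, GAPDH, POLR2A; bidirectional fit versus DMSO.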

CYP2C8 (gene 1558) = assay: LTEA_HepaRG_CYP2C8: Life Technologies and Expression Analysis (LTEA) Assay for CYP2C8 using HepaRG (AID 2283483)
Outline: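 HepaRG (human liver line), 48 h chemical exposure, 8-pt half-log series from 100 uM, 0.5% DMSO vehicle. Readout: CYP2C8 transcript by qRT-PCR, housekeeping-normalized. Bidirectional fit vs DMSO baseline.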

CYP2C9 (gene 1559) = assay: LTEA_HepaRG_CYP2C9: Life Technologies and Expression Analysis (LTEA) Assay for CYP2C9 using HepaRG (AID 2283484)
Outline: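 HepaRG, 48 h dosing, 8-pt half-log series, top 100 uM, 0.5% DMSO vehicle. Read-out: CYP2C9 transcript by TaqMan qRT-PCR, housekeeping-normalized (ACTB/GAPDH/POLR2A). Gain or loss fitted vs DMSO baseline.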

CYP4A11 (gene 1579) = assay: LTEA_HepaRG_CYP4A11: Life Technologies and Expression Analysis (LTEA) Assay for CYP4A11 using HepaRG (AID 2283486)
Outline: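 Differentiated HepaRG cells, 48 h after plating, exposed in duplicate for 48 h to 8 half-log concentrations up to 100 uM in 0.5% DMSO in serum-free induction medium. CYP4A11 mRNA measured by TaqMan qRT-PCR, normalized to ACTB, GAPDH and POLR2A.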

[4] = read-out: DNA damage-inducible transcript 3 (DDIT3), DDIT3 (gene 1649); assay: LTEA_HepaRG_DDIT3: Life Technologies and Expression Analysis (LTEA) Assay for DNA damage-inducible transcript 3 (DDIT3) using HepaRG (AID 2283488)
Outline: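 Cells are human HepaRG liver cells treated for 48 h with eight half-log concentrations up to 100 uM in 0.5% DMSO. Transcript levels come from qRT-PCR normalized to three housekeeping genes, with activity fitted in both directions relative to vehicle.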

[5] = read-out: Early growth response protein 1 (EGR1) transcription factor, EGR1 (gene 1958); assay: LTEA_HepaRG_EGR1: Life Technologies and Expression Analysis (LTEA) Assay for Early growth response protein 1 (EGR1) transcription factor using HepaRG (AID 2283490)
Outline: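 HepaRG, 48 h exposure, 8-pt half-log series from 100 uM, 0.5% DMSO vehicle; EGR1 transcript by TaqMan qRT-PCR (Fluidigm array), housekeeping-normalized; bidirectional fit relative to DMSO baseline.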

[6] = read-out: Ezrin (EZR), EZR (gene 7430); assay: LTEA_HepaRG_EZR: Life Technologies and Expression Analysis (LTEA) Assay for Ezrin (EZR) using HepaRG (AID 2283491)
Outline: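 Gain or loss of EZR mRNA is scored relative to 0.5% DMSO in human HepaRG cultures treated 48 h with test chemicals in duplicate, eight half-log concentrations from 100 uM.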

CYP3A5 (gene 1577) = assay: LTEA_HepaRG_CYP3A5: Life Technologies and Expression Analysis (LTEA) Assay for CYP3A5 using HepaRG (AID 2283493)
Outline: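 Human HepaRG hepatic cells receive 48 h chemical treatment at eight concentrations (half-log steps from 100 uM) in 0.5% DMSO. Expression of CYP3A5 is quantified by Fluidigm qRT-PCR and normalized to three reference genes.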

[7] = read-out: Cytochrome P450 4A22 (Homo sapiens) (UniProt Q5TCH4); assay: LTEA_HepaRG_CYP4A22: Life Technologies and Expression Analysis (LTEA) Assay for Cytochrome P450 4A22 (CYP4A22) using HepaRG (AID 2283495)
Outline: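 Differentiated HepaRG cells in serum-free induction medium exposed 48 h in duplicate to eight half-log concentrations up to 100 uM in 0.5% DMSO. CYP4A22 mRNA quantified by TaqMan qRT-PCR, normalized to ACTB, GAPDH and POLR2A; bidirectional fit versus DMSO.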

[8] = read-out: Cytochrome P450 7A1 (Homo sapiens) (UniProt P22680); assay: LTEA_HepaRG_CYP7A1: Life Technologies and Expression Analysis (LTEA) Assay for Cytochrome P450 7A1 (CYP7A1) using HepaRG (AID 2283496)
Outline: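 HepaRG, 48 h exposure, 8-pt half-log series from 100 uM, 0.5% DMSO vehicle, duplicates. Readout: TaqMan qRT-PCR mRNA vs three housekeeping genes; bidirectional curve fit against DMSO baseline.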

[9] = read-out: Glutathione S-Transferase (GSTA2), GSTA2 (gene 2939); assay: LTEA_HepaRG_GSTA2: Life Technologies and Expression Analysis (LTEA) Assay for Glutathione S-Transferase (GSTA2) using HepaRG (AID 2283497)
Outline: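 qRT-PCR readout of GSTA2 transcript, normalized to three housekeeping genes, fitted bidirectionally against 0.5% DMSO baseline. Differentiated HepaRG cells received compound for 48 h at 8 concentrations (top 100 uM, half-log steps).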

[10] = read-out: Glutamate-cysteine ligase catalytic (GCLC), GCLC (gene 2729); assay: LTEA_HepaRG_GCLC: Life Technologies and Expression Analysis (LTEA) Assay for Glutamate-cysteine ligase catalytic (GCLC) using HepaRG (AID 2283498)
Outline: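 HepaRG, 48 h exposure, 8-pt half-log series from 100 uM, 0.5% DMSO vehicle; TaqMan qRT-PCR for GCLC mRNA, housekeeping-normalized; bidirectional curve fit vs DMSO baseline.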

[11] = read-out: Cytochrome P450 2C19 (Homo sapiens) (UniProt P33261); assay: LTEA_HepaRG_CYP2C19: Life Technologies and Expression Analysis (LTEA) Assay for CYP2C19 using HepaRG (AID 2283482)
Outline: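 Differentiated HepaRG cells in serum-free induction medium exposed 48 h in duplicate, 8 concentrations from 100 uM by half-log steps in 0.5% DMSO. CYP2C19 mRNA measured by TaqMan qRT-PCR, normalized to ACTB, GAPDH, POLR2A. Bidirectional fit versus DMSO.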

[12] = read-out: Cytochrome P450 3A4 (Homo sapiens) (UniProt P08684); assay: LTEA_HepaRG_CYP3A4: Life Technologies and Expression Analysis (LTEA) Assay for CYP3A4 using HepaRG (AID 2283487)
Outline: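 In a human hepatic line (HepaRG), duplicate wells were treated 48 h with up to 100 uM chemical in half-log dilutions. Endpoint: CYP3A4 mRNA induction or loss relative to 0.5% DMSO vehicle, by qRT-PCR.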

[13] = read-out: Pro-epidermal growth factor (Homo sapiens) (UniProt P01133); assay: LTEA_HepaRG_EGF: Life Technologies and Expression Analysis (LTEA) Assay for Epidermal growth factor (EGF) using HepaRG (AID 2283489)
Outline: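 HepaRG cells (~100,000/well, 48 h pre-culture) exposed in duplicate for 48 h in serum-free induction medium to 8 half-log concentrations up to 100 uM in 0.5% DMSO. EGF mRNA by qRT-PCR, normalized to ACTB/GAPDH/POLR2A; bidirectional fit versus DMSO.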

[14] = read-out: Fatty Acid-Binding Protein 1 (FABP1), FABP1 (gene 2168); assay: LTEA_HepaRG_FABP1: Life Technologies and Expression Analysis (LTEA) Assay for Fatty Acid-Binding Protein 1 (FABP1) using HepaRG (AID 2283494)
Outline: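 qRT-PCR readout of FABP1 transcript (normalized to three housekeeping genes) after 48 h chemical exposure of HepaRG cells; eight concentrations, half-log steps, max 100 uM, 0.5% DMSO vehicle; gain or loss fitted relative to DMSO baseline.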

CYP2E1 (gene 1571) = assay: LTEA_HepaRG_CYP2E1: Life Technologies and Expression Analysis (LTEA) Assay for CYP2E1 using HepaRG (AID 2283485)
Outline: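 Readout is qRT-PCR of CYP2E1 mRNA, normalized to three housekeeping genes and fitted bidirectionally against 0.5% DMSO. HepaRG cells were dosed 48 h at eight concentrations, highest 100 uM with half-log dilutions.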

[15] = read-out: Cytochrome P450 3A7 (Homo sapiens) (UniProt P24462); assay: LTEA_HepaRG_CYP3A7: Life Technologies and Expression Analysis (LTEA) Assay for CYP3A7 using HepaRG (AID 2283492)
Outline: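 Differentiated HepaRG cells in serum-free induction medium exposed 48 h in duplicate to 8-point half-log series from 100 uM top in 0.5% DMSO. CYP3A7 mRNA by qRT-PCR, normalized to ACTB/GAPDH/POLR2A, bidirectional fit versus DMSO.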

Measured: AC50

Sequence of Cytochrome P450 2C19 (Homo sapiens) (P33261 whole entry, looked up): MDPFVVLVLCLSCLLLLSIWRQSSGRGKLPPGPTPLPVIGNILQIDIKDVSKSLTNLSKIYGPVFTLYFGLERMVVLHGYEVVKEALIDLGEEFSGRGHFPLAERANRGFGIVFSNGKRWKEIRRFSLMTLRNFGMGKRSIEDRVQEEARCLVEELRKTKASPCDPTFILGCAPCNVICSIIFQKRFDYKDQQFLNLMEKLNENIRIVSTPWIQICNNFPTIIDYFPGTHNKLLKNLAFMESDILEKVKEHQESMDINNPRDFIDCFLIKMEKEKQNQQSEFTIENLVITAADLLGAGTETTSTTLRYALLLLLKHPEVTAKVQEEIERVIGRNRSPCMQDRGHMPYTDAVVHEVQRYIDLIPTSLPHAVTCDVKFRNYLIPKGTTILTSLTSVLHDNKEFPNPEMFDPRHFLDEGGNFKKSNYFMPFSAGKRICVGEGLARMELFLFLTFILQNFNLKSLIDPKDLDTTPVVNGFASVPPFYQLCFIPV
Sequence of Cytochrome P450 3A4 (Homo sapiens) (P08684 whole entry, looked up): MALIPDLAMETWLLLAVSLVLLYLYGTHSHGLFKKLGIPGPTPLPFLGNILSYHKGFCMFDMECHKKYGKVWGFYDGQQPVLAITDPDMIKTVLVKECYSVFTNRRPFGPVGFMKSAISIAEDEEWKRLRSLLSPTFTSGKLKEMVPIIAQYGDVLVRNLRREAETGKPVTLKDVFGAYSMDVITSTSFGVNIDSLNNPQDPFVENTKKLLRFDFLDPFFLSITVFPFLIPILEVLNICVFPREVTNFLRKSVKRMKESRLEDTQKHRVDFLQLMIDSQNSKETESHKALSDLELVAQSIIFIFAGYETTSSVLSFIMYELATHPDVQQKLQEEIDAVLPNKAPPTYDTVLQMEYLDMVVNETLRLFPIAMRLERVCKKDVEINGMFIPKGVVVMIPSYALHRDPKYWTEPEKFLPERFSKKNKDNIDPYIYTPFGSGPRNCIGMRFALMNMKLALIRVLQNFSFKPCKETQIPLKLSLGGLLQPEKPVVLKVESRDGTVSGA
Sequence of Cytochrome P450 3A7 (Homo sapiens) (P24462 whole entry, looked up): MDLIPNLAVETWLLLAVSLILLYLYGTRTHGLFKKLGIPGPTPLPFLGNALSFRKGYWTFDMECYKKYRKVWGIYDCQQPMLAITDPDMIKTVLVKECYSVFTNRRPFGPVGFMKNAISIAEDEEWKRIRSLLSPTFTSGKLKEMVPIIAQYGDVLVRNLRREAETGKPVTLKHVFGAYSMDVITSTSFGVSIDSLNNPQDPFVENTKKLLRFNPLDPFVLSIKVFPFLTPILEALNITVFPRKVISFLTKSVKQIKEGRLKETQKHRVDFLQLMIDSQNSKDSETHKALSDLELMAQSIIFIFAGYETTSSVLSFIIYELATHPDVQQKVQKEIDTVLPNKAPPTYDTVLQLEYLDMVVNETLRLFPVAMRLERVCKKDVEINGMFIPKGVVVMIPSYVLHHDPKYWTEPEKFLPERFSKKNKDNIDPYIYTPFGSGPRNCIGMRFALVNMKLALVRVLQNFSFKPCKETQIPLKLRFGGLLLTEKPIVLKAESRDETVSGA

Cn1cnc([N+](=O)[O-])c1Sc1ncnc2nc[nH]c12
inactive: [2] | [6] | CYP3A5 (gene 1577) | [10]
active: [1] 0.9 µM | [3] 5.23 µM | CYP2C8 (gene 1558) 7.61 µM | CYP2C9 (gene 1559) 9.87 µM | CYP4A11 (gene 1579) 0.324 µM | [4] 9.59 µM | [5] 13 µM | [7] 0.238 µM | [8] 2.09 µM | [9] 1.35 µM

Cc1ccc(N)cc1O
active: [1] 26.8 µM | [14] 23.1 µM | [8] 24.4 µM
not listed: CYP2C9 (gene 1559) | CYP2E1 (gene 1571) | [15]
inactive: all other assays above

CC(C)(O)c1coc(S(=O)(=O)NC(=O)Nc2c3c(cc4c2CCC4)CCC3)c1
active: [1] 50 µM | [3] 2.62 µM | CYP2E1 (gene 1571) 36.8 µM | [15] 10.5 µM | [8] 18.3 µM
not listed: CYP2C9 (gene 1559) | [11] | [12] | [13]
inactive: all other assays above

CC(=O)OCCC(C)C
not listed: CYP2C9 (gene 1559) | [13] | [14] | [15]
inactive: all other assays above
